# From PubChem BioAssay
# The list is not random: actives were taken first. Their share in the collection is about 11%.
# Tau fluor cs – counter-screen for tau fibril formation inhibitors; tau K18 P301L Alexa594 fluorescence, heparin fibrillization; Potency, µM (top dose mostly 57.7 µM), for the others: top-dose activity change, negative = decrease; 280,000 compounds, 0.93% hits; AID 1463; note: potency is the fitted concentration of half-maximal effect; nearly all actives have a fitted effect of over 55% in size
#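 Human tau K18 P301L (15 uM unlabeled, 0.24 uM Alexa 594-labeled) in 100 mM sodium acetate pH 7 with 20 uM heparin, 6 hr at 37 C. ThT 30 uM added, 1 hr ambient; Alexa 594 FP and total fluorescence read at 555/632 nm.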
# G9a block – inhibitors of human histone lysine methyltransferase G9a. Q96KQ7. G9a H3K9 monomethylation, AlphaScreen, 2 h. Potency, µM (titrated, usually from 102 µM), without a hit: at the highest dose activity, negative = inhibition, most hits filed as inhibitors. 350,000 compounds, 8.8% hits. AID 504332; note: potency is the fitted concentration of half-maximal effect; nearly all actives have a fitted effect of over 75% in size
# Target sequence (Q96KQ7 913-1193 limits assumed): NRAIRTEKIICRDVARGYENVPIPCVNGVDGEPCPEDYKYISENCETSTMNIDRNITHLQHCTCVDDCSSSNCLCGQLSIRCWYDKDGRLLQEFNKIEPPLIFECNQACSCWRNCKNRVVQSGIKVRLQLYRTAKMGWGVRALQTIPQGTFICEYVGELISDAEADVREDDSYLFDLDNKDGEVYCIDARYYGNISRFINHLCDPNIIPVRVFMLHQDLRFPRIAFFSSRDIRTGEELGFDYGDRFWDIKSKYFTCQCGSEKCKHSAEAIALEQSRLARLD
#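 AlphaScreen read-out: biotin-H3K9 peptide (500 nM) methylation by 20 nM enzyme with 20 uM SAM, 2 h at room temperature after 15 min compound preincubation; anti-monomethyl H3K9 antibody plus donor/acceptor beads, 10 min dark.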
# Tau ThT inhib – tau fibrillization inhibition (ThT binding). Potency, µM (doses to about 57.4 µM), for the others: at the highest dose activity, negative = inhibition, actives largely listed as inhibitors. AID 1460. recombinant tau K18 P301L (four-repeat tau fragment), heparin-induced fibrillization, ThT fluorescence. P10636. 270,000 compounds, 2.1% hits; note: potency is the fitted concentration of half-maximal effect; nearly all actives have a fitted effect of over 55% in size
# Target sequence (P10636 561-689 P618L limits assumed): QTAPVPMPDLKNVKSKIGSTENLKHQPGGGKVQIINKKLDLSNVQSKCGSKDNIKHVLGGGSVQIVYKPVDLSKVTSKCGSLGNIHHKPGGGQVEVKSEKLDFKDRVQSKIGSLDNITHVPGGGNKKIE
#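 In this qHTS, human K18 P301L tau is incubated with compound and heparin for 6 hr at 37 C, and Thioflavin T fluorescence then reports fibril load.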
# Coupling enz – counter-screen for Giardia aldolase inhibitors: coupling enzyme system. coupling enzyme system counterscreen, AmpLite Red fluorescence. activity change, negative = inhibition, % at 58.2 µM, hits read low. 290,000 compounds, 0.67% hits. AID 2472; in the data active = activity change below about -30%
#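 Final compound at 57.5 uM, incubated 10 min at RT with coupling enzyme reagent (glyceraldehyde-3-phosphate), then 20 min with substrate and AmpLite Red detection. Fluorescence read at 525/598 nm; tests interference with the coupling assay, not aldolase inhibition.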
# Sfp inh – inhibitors of Bacillus subtilis Sfp phosphopantetheinyl transferase; Potency, µM, inactives show largest response in the series, negative = inhibition, usual class: inhibitors; Q9F4F7; Biochemical Sfp PPTase activity, qHTS; 310,000 compounds, 3.5% hits;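 note: the enzyme is Sfp with the accession as filed and its product quenches rhodamine fluorescence; potency is the fitted concentration of half-maximal effect; 0% = enzyme reaction without inhibitor and -100% = no enzyme wells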
#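 Fluorescence-quenching assay with 15 nM Sfp, 5 uM rhodamine-CoA and 12.5 uM BHQ-2-labelled ybbR peptide in pH 7.6 Hepes/MgCl2 buffer. Enzyme was pre-incubated with compound for 15 min at room temperature. Rate was taken from the 30-min fluorescence change (525/598 nm).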
# Tau fibril FP – blocks human tau fibril formation measured by polarization; K18 P301L tau heparin fibrillization, Alexa594 FP, 6 h; Potency, µM (titrated, usually from 57.7 µM), inactives show at the top dose activity, negative = inhibition, most hits filed as inhibitors; 280,000 compounds, 0.39% hits; note: potency is the fitted concentration of half-maximal effect; nearly all actives have a fitted effect of over 55% in size
#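 Compound effects on tau fibrillization are measured by Alexa 594 fluorescence polarization (ex 555, em 632 nm). K18 P301L tau is used at 15 uM with 0.24 uM labeled tracer, and 20 uM heparin induces aggregation over 6 hr at 37 C.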
# Sfp inh conf – Sfp phosphopantetheinyl transferase inhibition, confirmation; shares compounds with Sfp inh; 380 compounds, 79% hits; Potency, µM (titrated, usually from 114 µM), for the others: at the highest dose activity change, negative = inhibition, usual class: inhibitors; Sfp PPTase enzymatic assay, qHTS titration;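 note: potency is the fitted concentration of half-maximal effect; plate controls were uninhibited Sfp reaction for no effect and no enzyme control for full effect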
# Target sequence (Q9F4F7 whole entry, looked up): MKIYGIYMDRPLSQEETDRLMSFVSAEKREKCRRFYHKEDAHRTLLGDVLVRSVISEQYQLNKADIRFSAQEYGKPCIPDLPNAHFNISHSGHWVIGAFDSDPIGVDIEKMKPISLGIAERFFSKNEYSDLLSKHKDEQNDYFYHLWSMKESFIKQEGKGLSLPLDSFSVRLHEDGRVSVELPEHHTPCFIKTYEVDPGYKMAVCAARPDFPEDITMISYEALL
# Sfp gel assay – Inhibits Bacillus subtilis Sfp phosphopantetheinyl transferase. purified Sfp, gel-based phosphopantetheinylation read-out. 210 compounds, 20% hits. shares compounds with Sfp inh. Potency, µM, most hits filed as inhibitors;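 active = potency below 100 µM; inconclusive = dose-dependent response but potency above 100 µM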;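 note: band intensities scaled against SCH202676 control wells before curve fitting; potency is an IC50 for inhibitors of Sfp transfer activity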
# Numbers without * were called inactive; i = inactive; u = inconclusive; x = no result given; ! = a repeat was not active; [ ] = remark or other dose. Unless noted, calls come from the whole dose curve; as a rule, active = well fitted curve in the direction sought with a large enough effect; inconclusive = small, poorly fitted or top-dose-only effect, or another doubt; inactive = no such curve, though single readings can be large; an effect the other way counts as inactive or inconclusive. Unless noted, % is set by controls: 0 for no effect and ±100 for the full control effect.
SMILES,Tau fluor cs,G9a block,Tau ThT inhib,Coupling enz,Sfp inh,Tau fibril FP,Sfp inh conf,others
CCOc1ccccc1NC(=O)c1c(NC(=O)CCC(=O)O)sc2c1CCCCC2,-3%,25µM*,u,-6,13µM*,-1%,24µM*,Sfp gel assay=i
O=[N+]([O-])c1ccc(N/N=C/c2cccnc2)cc1,x,0%[59 µM],x,-5,2%,x,x,
Cc1ccc(/C=C2\C(=O)ON=C2c2ccccc2)o1,-5%,-13%,u,-1,15%,-5%,x,
CC(C)(C)NC(=O)CSc1nc2scc(-c3ccccc3)c2c(=O)[nH]1,-3%,7%[59 µM],u,8,2%,2%,x,
CCc1ccccc1N(C)C(=O)c1cn(-c2cccc(OC)c2)c(=O)c2ccccc12,-7%,3%[59 µM],-6%,x,x,-1%,x,
O=C1CN(CC(=O)N2CCOCC2)c2ccccc2O1,-17%,-13%[2.33 µM],u,-64*,3.5µM*,-16%,3%,
CCOC(=O)c1c(C)n(O)c2ccc(Cl)cc2c1=O,3%,u,0%,-26,35µM*,-4%,74µM*,Sfp gel assay=i
COc1ccc(C2C(C#N)=C(N)SC(N)=C2C#N)cc1OC,-11%,u,-8%,-25,u,-10%,x,
CCn1c(/C=C/N(C)c2ccccc2)[n+](CC)c2ccc(Cl)cc21,-10%,u,-20%,0,-2%,-2%,x,
Cc1ccc(C)c(S(=O)(=O)N2CCCC2CNC(=O)C(=O)NCc2ccccn2)c1 (stereo not drawn),x,-5%,x,x,x,x,x,
Cc1ccc(-c2onc(C)c2C)cc1S(=O)(=O)N1CCN(c2ccccc2F)CC1,-24%,3%[59 µM],-6%,x,x,-3%,x,
CCC(=O)C(C(=O)OC)[C@H](CCc1ccccc1)NC(=O)OC (stereo partly drawn),-6%,x,0%,0,10%,-11%,x,
CCc1ccc(NC(=O)Cn2c(=O)n(-c3ccccc3)c(=O)c3ccc(C(=O)NCc4ccc5c(c4)OCO5)cc32)cc1,-17%,13%[59 µM],12%,x,x,u,x,
c1cncc(Nc2nc(-c3cccs3)cs2)c1,16µM*[quencher],u,u,-8,5µM*,9%,30µM*,Sfp gel assay=u
COc1ccc2c(c1)CCc1c(C(=O)Nc3ccn(Cc4ccc(C)cc4)n3)noc1-2,-4%,17%[2.33 µM],-7%,0,-10%,-9%,x,
CC(C)Cc1nn2c(=O)cc(COC(=O)c3ccccc3NC(=O)c3ccccc3)nc2s1,4%,-1%[59 µM],-3%,x,x,12%,x,
Nc1cccnc1Sc1cccc(Cl)c1,4%,-39%,8%,3,3.2µM*,-1%,19µM*,
Cc1ccc(N(Cc2cccs2)C(=O)Nc2cccc(Cl)c2)cc1,-6%,9%[59 µM],2%,x,x,-3%,x,
CCOC(=O)c1ccc(NC(=O)c2c(NC(=O)CCC(=O)O)sc3c2CCCCC3)cc1,-2%,32µM*,u,-6,11µM*,-15%,12µM*,Sfp gel assay=i
O=C(Cn1cc(C(F)(F)F)ccc1=O)NCc1ccc(F)cc1,x,18%,x,1,14%,x,x,
CSc1nc2ccc(Cl)cc2[nH]1,-3%,14%[59 µM],-3%,1,4%,-7%,x,
O=C(NCCCn1ccnc1)c1nn2c(C(F)(F)F)cc(-c3ccc(Br)cc3)nc2c1Cl,21%,50µM*,u,1,1.1µM*,u,u,
Oc1c(Br)cc(Br)cc1/C=N/n1c(-c2ccccc2)n[nH]c1=S,x,10%[0.501 µM],x,0,u,x,x,
Cc1cnc(=O)[nH]c1SCC(=O)c1ccc(F)cc1,x,7.1µM*,x,0,14µM*,x,8.3µM*,
CN(Cc1ccc(-n2cccn2)cc1)Cc1nc(-c2cnccn2)no1,-2%,x,-9%,2,21%,0%,x,
SMILES,Tau fluor cs,G9a block,Tau ThT inhib,Coupling enz,Sfp inh,Tau fibril FP,Sfp inh conf,others
CN1CCc2ccc3c4c2[C@]1(C)Cc1cccc(c1-4)OCO3,x,x,x,-18,u,x,x,
COC(=O)Nc1sc2c(c1C(N)=O)CCC(C)C2 (stereo not drawn),-13%,14µM*,u,-12,3.5µM*,-10%,15µM*,
Cc1cccc(NC(=O)COC(=O)c2ccc(S(=O)(=O)N3CCCC3)cc2)c1,x,-33%,x,x,x,x,x,
COc1ccc(-c2noc(CSc3nc4sc(C)c(C)c4c(=O)n3-c3ccccc3)n2)cc1,-3%,-12%[59 µM],0%,0,4µM*,0%,4.7µM*,Sfp gel assay=i
COc1cc2nc(N3CCN(C(=O)C4CCCO4)CC3)nc(N)c2cc1OC (stereo not drawn),5%,u,5%,-50*!,56µM*!,3%,0%,Sfp gel assay=u
CCCc1cc(=O)n2[nH]c(NC(=O)c3ccc(C(C)(C)C)cc3)nc2n1,2%,12%[59 µM],-6%,x,x,3%,x,
NC(=O)c1cccc(C[C@H](C(=O)O)N2C(=O)c3ccc(C(=O)O)cc3C2=O)c1,x,-2%[12.7 µM],x,0,4%,x,x,
O=C(O)c1cc(=O)c2c3nc4ccccc4oc-3cc(=O)c2[nH]1,x,u,x,x,45µM*,x,53µM*,
Cc1ccc(C2CC(=O)Oc3ccc(C(C)(C)C)cc32)cc1 (stereo not drawn),-9%[81.3 µM],78%,-5%[81.4 µM],-4,2%,-7%[81.3 µM],x,
COc1ccc(NC(=O)c2cc(Cl)ccc2NC(=O)c2ccco2)c(OC)c1,-26%,-11%,-6%,-2,16µM*,-1%,47µM*,Sfp gel assay=i
CCN(CC)S(=O)(=O)c1ccc2c(c1)nc(CCC(=O)O)n2C,-9%,25µM*,-17%,3,20µM*,-14%,47µM*,
Cc1nc(SCC(=O)c2ccc(F)cc2)n[nH]1,-2%,2.5µM*,-19%,-3,20µM*,-11%,42µM*,
Clc1cc(Cl)c2nc(N3CCCCC3)sc2c1,-2%,u,-8%,2,10µM*,3%,47µM*,
C#CCCCO/N=C1/C[C@@H](O)[C@@H](O)[C@@H]2[C@@H]3C(=O)N(C[C@@H]4CCCO4)C(=O)[C@H]3CC[C@H]12,-5%[11.6 µM],x,-4%[11.5 µM],2,-13%,3%[11.6 µM],x,
